The source of these data is PubChem BioAssay (Tox21).

Structures are written as SMILES. Several values for one entry are separate records, joined by “and”; a condition that tells them apart may be missing. Identical values can stand only once. Records with an inconclusive call do not appear. A call without a number means that no potency is given here. Activity calls are given as the source filed them. Calls follow the shape of the dose curve; as a rule, active = well fitted cell-killing curve with a large enough effect in the repeat runs; inconclusive = weak or mixed curves, or effect the other way; inactive = flat fitted curve, though single readings scatter.
Potency is read from the fitted curve at half-maximal effect.

This assay is described as follows: cAMP Responsive Elements (CRE) small molecule agonists, cell-based qHTS assay: qHTS cell viability counter screen (AID 2060914). Also: nearly all actives have a fitted effect of over 50% in size. As to conditions: CRE-bla HEK293T viability, CellTiter-Glo luminescence, 5 h; series mostly up to 92.4 µM. Summed up: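 Cells are seeded and incubated 18 h, treated with compounds in DMSO for 3 h, read for the bla reporter, then given CellTiter-Glo; luminescence is measured after 30 min at room temperature.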
For `CCCC(=O)Cl`, the Potency result is “inactive”.

`O=C1OC(c2ccc(O)c(S(=O)(=O)O)c2)(c2ccc(O)c(S(=O)(=O)O)c2)c2c(Br)c(Br)c(Br)c(Br)c21`: the Potency entry is “inactive”.

On to `OC(c1ccc(Cl)cc1)(c1cncnc1)c1ccccc1Cl` (stereo not given), for which the Potency entry was “inactive”.

As for `OCCN(CCO)CCO`, the Potency result was “inactive”.

In the case of `CN(N=O)c1ccc([N+](=O)[O-])cc1`, the Potency result was “inactive”.

As for `CC(C)(C)NCC(O)c1ccccc1Cl` (stereo not given), the Potency result was “inactive”.

As to `CC1N=C(N)OC1c1ccccc1` (stereo not given), the Potency entry is “inactive”.

As to `Cc1ccc(N)cc1N`, the Potency result is “inactive”.

Consider `CCCCCCCCOC(=O)c1ccc(C(=O)OCCCCCCCC)c(C(=O)OCCCCCCCC)c1`, for which the Potency result is “inactive”.

With `Oc1cccc2cccnc12`, the Potency entry is “inactive”.

Take `Cc1c([N+](=O)[O-])cc2c(c1[N+](=O)[O-])C(C)(C)CC2(C)C`: the Potency result is “inactive”.

As to `CC(C(=O)c1ccccc1)N(C)C` (stereo not given), the Potency result is “inactive”.

Turning to `C=CC(=O)N(C)C`, the Potency entry was “inactive”.

As for `Cc1cc(Cl)ccc1N=CN(C)C`, the Potency entry is “inactive”.

Take `O=C/C=C/c1ccco1`: the Potency entry was “inactive”.

With `O=C(O)CF`, the Potency entry was “inactive”.

As for `ClSC(Cl)(Cl)Cl`, the Potency result is “inactive”.

Regarding `Cc1ccc(OP(=O)(Oc2ccccc2)Oc2ccccc2)cc1`, the Potency result was “inactive”.

As to `O=C(O)C1C(C(=O)O)C2(Cl)C(Cl)=C(Cl)C1(Cl)C2(Cl)Cl` (stereo not given), the Potency entry was “inactive”.

Take `c1ccc(OCC2CO2)cc1` (stereo not given): the Potency result is “inactive”.

As to `CC(O)C#N` (stereo not given), the Potency result is “inactive”.

For the compound `CC(C)=CC1C(C(=O)OCN2C(=O)C3=C(CCCC3)C2=O)C1(C)C` (stereo not given), the Potency entry is “inactive”.

As to `C=CCO`, the Potency entry is “inactive”.

Consider `O=NN1CCCCCC1`, for which the Potency entry was “inactive”.

Regarding `CC(CC(C(N)=O)(c1ccccc1)c1ccccc1)N(C)C` (stereo not given), the Potency result was “inactive”.

In the case of `CCOP(=O)(Sc1ccccc1)Sc1ccccc1`, the Potency result was “inactive”.

For `CCOc1cc(C=O)ccc1O`, the Potency entry was “inactive”.

Turning to `CCNc1nc(NC(C)(C)C)nc(SC)n1`, the Potency result was “inactive”.

For `ClCC(Cl)Cl`, the Potency entry is “inactive”.

`CCC[N+](=O)[O-]`: the Potency result was “inactive”.

For the compound `CCNc1nc(Cl)nc(NCC)n1`, the Potency entry was “inactive”.

Turning to `CN1C(=O)[C@@H](NC(=O)c2cc3ccccc3[nH]2)N=C(c2ccccc2)c2ccccc21`, the Potency result is “inactive”.

With `CC[C@H]1C[C@@H]2C[C@H]3c4[nH]c5ccc(OC)cc5c4CCN(C2)[C@@H]13`, the Potency entry is “inactive”.

For the compound `CC(C1CC1)C(O)(Cn1cncn1)c1ccc(Cl)cc1` (stereo not given), the Potency entry is “inactive”.

Take `CCNc1nc(NC(C)C)nc(SC)n1`: the Potency result is “inactive”.

With `Cc1cc(O)ccc1Cl`, the Potency entry was “inactive”.

`NNCCO`: the Potency entry was “inactive”.

For `CON(C)C(=O)Nc1ccc(Br)cc1`, the Potency entry was “inactive”.

With `CCO/N=C(\CC)C1=C(O)CC(c2c(C)cc(C)cc2C)CC1=O` (stereo not given), the Potency entry is “inactive”.

For `CN(C)C(=S)SSC(=S)N(C)C`, the Potency was 12 µM (active) and 27.3 µM (active) and 16.8 µM (active).
